For experiment [1], the target named is Estrogen receptor (Homo sapiens) (UniProt P03372). Nature of the experiment: OT_ERa_GFPERaERE_0480: Odyssey Thera (OT) 8-hour HeLa Transcription Induction Assay for Estrogen Receptor (AID 2283381; active = hit-call score of the fitted dose curve at least 0.9, where 1 is the maximum; inactive = score below 0.9). A digest of the protocol: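 HeLa cells expressing GFP reporter under estrogen response element, imaged 8 h after dosing. GFP induction quantified by high-content fluorescence microscopy image analysis; gain of signal fitted versus DMSO.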

The target is the same in experiment [2]. Nature of the experiment: OT_ERa_GFPERaERE_0120: Odyssey Thera (OT) 2-hour HeLa Transcription Induction Assay for Estrogen Receptor (AID 2283382). The method in brief: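 HeLa cells were dosed for 2 h, then GFP reporter induction was quantified by fluorescence microscopy with high-content image analysis. Gain of signal fitted against DMSO baseline.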
Experiment [3] deals with Retinoic acid receptor RXR-alpha (Homo sapiens) (UniProt P19793). Nature of the experiment: OT_NURR1_NURR1RXRa_0480: Odyssey Thera (OT) 8-hour HEK293T Protein Complementation Assay for Nurr1/retinoid X receptor (RXR) (AID 2283385). A digest of the protocol: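 HEK293T cells expressing Nurr1 and RXRα fused to reporter fragments (protein-fragment complementation); fluorescence measured 8 h after dosing. Gain of signal fitted relative to DMSO.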

Experiment [4] shares this target. Nature of the experiment: OT_NURR1_NURR1RXRa_1440: Odyssey Thera (OT) 24-hour HEK293T Protein Complementation Assay for Nurr1/retinoid X receptor (RXR) (AID 2283386). A digest of the protocol: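 HEK293T protein-fragment complementation of Nurr1 and RXRα fused to reporter fragments; compounds 24 h. Fluorescence gain from reconstituted reporter fitted versus DMSO.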

For experiment [5], the target named is Peroxisome proliferator-activated receptor gamma (Homo sapiens) (UniProt P37231). As to the kind of experiment: OT_PPARg_PPARgSRC1_0480: Odyssey Thera (OT) 8-hour Protein-Complementation Assay for Peroxisome Proliferator-activated Receptor Gamma / SRC-1 Co-activator (AID 2283387).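 Also: nuclear to cytoplasmic split Venus YFP fluorescence ratio reporting PPARg SRC-1 interaction.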 The method in brief: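 Protein-fragment complementation in HEK293T: Venus YFP halves (residues 1-158, 159-239, mutated to IFP1/IFP2) fused to PPARg/SRC-1. 8 h exposure; N/C ratio at 488 nm; DMSO negative control.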

The target is the same in experiment [6]. Nature of the experiment: OT_PPARg_PPARgSRC1_1440: Odyssey Thera (OT) 24-hour Protein-Complementation Assay for Peroxisome Proliferator-activated Receptor Gamma/ SRC-1 Co-activator (AID 2283388).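 Also: nuclear to cytoplasmic ratio of reconstituted Venus YFP fluorescence in fixed imaged cells.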 The method in brief: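 Protein-fragment complementation between PPARg and coactivator SRC-1 was measured by fluorescence imaging in transiently transfected HEK293T cells after 24 h treatment. Signal was quantified as N/C ratio in the 488 nm channel, with DMSO as negative control.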

Read-out in experiment [7]: Tumor necrosis factor receptor superfamily member 6 (Homo sapiens) (UniProt P25445)
As to the kind of experiment: LTEA_HepaRG_FAS: Life Technologies and Expression Analysis (LTEA) Assay for Fas cell surface death receptor (FAS) using HepaRG (AID 2283447; active = hit-call score of the fitted dose curve at least 0.9, where 1 is the maximum; inactive = score below 0.9). The conditions noted are these: mRNA level, 48 h; actives raise or lower the signal. The method in brief:
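Differentiated human HepaRG cells, pre-cultured 48 h, were exposed in duplicate for 48 h to 8-point half-log concentrations (top 100 uM, 0.5% DMSO) in serum-free induction medium; FAS mRNA measured by qRT-PCR, normalized to ACTB/GAPDH/POLR2A, bidirectional fit versus DMSO.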

Read-out in experiment [8]: Fatty acid synthase (Homo sapiens) (UniProt P49327)
Nature of the experiment: LTEA_HepaRG_FASN: Life Technologies and Expression Analysis (LTEA) Assay for Fatty Acid Synthase (FASN) using HepaRG (AID 2283448; active = hit-call score of the fitted dose curve at least 0.9, where 1 is the maximum; inactive = score below 0.9). The conditions noted are these: mRNA level, 48 h; actives raise or lower the signal. The method in brief: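 Differentiated HepaRG cells in serum-free induction medium exposed 48 h in duplicate to eight half-log concentrations, top 100 uM, 0.5% DMSO. FASN mRNA by qRT-PCR normalised to ACTB, GAPDH, POLR2A; bidirectional fit versus DMSO.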

Experiment [9] deals with Bile acid receptor (Homo sapiens) (UniProt Q96RI1). Nature of the experiment: OT_FXR_FXRSRC1_1440: Odyssey Thera (OT) 24-hour HEK293T Protein-Complementation Assay for Farnesoid X receptor/SRC-1 Co-activator (AID 2283384). A digest of the protocol: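 HEK293T cells, 24 h after chemical dosing. FXR–SRC-1 coactivator interaction read as fluorescence from protein-fragment complementation of a split reporter. Gain of signal fitted against DMSO baseline.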

Experiment [10] in a line: CEETOX_H295R_OHPREG: CeeTox H295R High-throughput Steroidogenesis Assay for OH-Pregnenolone (OHPREG) (AID 2283434; active = hit-call score of the fitted dose curve at least 0.9, where 1 is the maximum; inactive = score below 0.9). To be noted: actives raise or lower the signal. The method in brief:
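Human adrenal H295R cells were prestimulated 48 h with 10 uM forskolin, then exposed 48 h to chemical in 0.1% DMSO. Medium 17alpha-hydroxypregnenolone was quantified by HPLC-MS/MS after MTBE extraction; bidirectional fitting versus DMSO baseline.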

The nature of experiment [11]: CEETOX_H295R_OHPROG: CeeTox H295R High-throughput Steroidogenesis Assay for OH-Progesterone (OHPROG) (AID 2283435; active = hit-call score of the fitted dose curve at least 0.9, where 1 is the maximum; inactive = score below 0.9). To be noted: actives raise or lower the signal. The method in brief: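 H295R adrenal cells prestimulated 48 h with 10 uM forskolin, then exposed 48 h to chemical (0.1% DMSO final). 17alpha-hydroxyprogesterone in medium quantified by HPLC-MS/MS; bidirectional fit versus DMSO, with MTT viability measured in the same wells.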

The nature of experiment [12]: CEETOX_H295R_PROG: CeeTox H295R High-throughput Steroidogenesis Assay for Progesterone (PROG) (AID 2283442; active = hit-call score of the fitted dose curve at least 0.9, where 1 is the maximum; inactive = score below 0.9;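 also: human H295R adrenal cells primed with 10 µM forskolin before dosing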). To be noted: actives raise or lower the signal. The method in brief:
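Steps: seed H295R cells and let them adhere overnight; prime 48 h with 10 uM forskolin; dose with compound in DMSO at 0.1% final for 48 h; extract medium steroids with MTBE; measure progesterone by LC-MS/MS. MTT viability was run in the same wells.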

A short description of experiment [13]: CEETOX_H295R_11DCORT: CeeTox H295R High-throughput Steroidogenesis Assay for 11-Deoxycortisol (11DCORT) (AID 2283432; active = hit-call score of the fitted dose curve at least 0.9, where 1 is the maximum; inactive = score below 0.9;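 also: 11-deoxycortisol secreted into the medium measured by LC-MS/MS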). The conditions noted are these: actives raise or lower the signal. A digest of the protocol: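 Adrenal carcinoma line H295R, run per OECD 456 with minor changes, was forskolin-stimulated (10 uM, 48 h) before a 48 h chemical exposure at 0.1% DMSO. Secreted 11-deoxycortisol was quantified by HPLC-MS/MS.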

The nature of experiment [14]: CEETOX_H295R_CORTISOL: CeeTox H295R High-throughput Steroidogenesis Assay for Cortisol (AID 2283438; active = hit-call score of the fitted dose curve at least 0.9, where 1 is the maximum; inactive = score below 0.9;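 also: cortisol secreted into medium quantified by LC-MS/MS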). The conditions noted are these: actives raise or lower the signal. The method in brief:
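Forskolin-primed H295R cells (10 uM, 48 h) treated 48 h with test chemical in 0.1% DMSO. Cortisol in medium quantified by MTBE extraction and HPLC-MS/MS; bidirectional fit vs DMSO, MTT viability in same wells.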

Experiment [15] in a line: CEETOX_H295R_DOC: CeeTox H295R High-throughput Steroidogenesis Assay for DOC (AID 2283439; active = hit-call score of the fitted dose curve at least 0.9, where 1 is the maximum; inactive = score below 0.9). The conditions noted are these: actives raise or lower the signal. A digest of the protocol: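 H295R cells prestimulated 48 h with 10 uM forskolin, then exposed 48 h to test chemical (0.1% DMSO final). Medium 11-deoxycorticosterone measured by HPLC-MS/MS after MTBE extraction; bidirectional fit vs DMSO, viability checked by MTT in same wells.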

In general, AC50 refers to the midpoint of the concentration-response curve, whichever way the signal moves.

“And” between values parts separate entries of the source, which are not always exact repeats. Equal entries are not always repeated. Results filed as inconclusive are left out. Some compounds were tested as several samples or in several runs, with calls that do not always agree. The source made the active and inactive calls. The calls were made as follows, unless noted: active = hit-call score of the fitted dose curve at least 0.9, where 1 is the maximum; inconclusive = response in the unintended direction; inactive = score below 0.9.

Chain of Retinoic acid receptor RXR-alpha (Homo sapiens) (P19793 whole entry, looked up, the tested form may be a part): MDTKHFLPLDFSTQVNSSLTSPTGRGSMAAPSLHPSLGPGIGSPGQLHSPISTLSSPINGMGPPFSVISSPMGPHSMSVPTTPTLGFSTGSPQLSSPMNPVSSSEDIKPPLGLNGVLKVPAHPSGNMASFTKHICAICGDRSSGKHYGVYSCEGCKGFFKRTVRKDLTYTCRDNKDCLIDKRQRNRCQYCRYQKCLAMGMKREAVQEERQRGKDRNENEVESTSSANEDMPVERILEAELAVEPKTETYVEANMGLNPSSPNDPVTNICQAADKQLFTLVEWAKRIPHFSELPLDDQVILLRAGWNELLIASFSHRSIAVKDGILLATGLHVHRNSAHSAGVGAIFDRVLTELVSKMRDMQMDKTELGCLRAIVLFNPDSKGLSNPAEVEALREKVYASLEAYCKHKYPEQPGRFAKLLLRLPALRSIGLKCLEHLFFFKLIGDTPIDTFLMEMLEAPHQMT
Chain of Fatty acid synthase (Homo sapiens) (P49327 whole entry, looked up): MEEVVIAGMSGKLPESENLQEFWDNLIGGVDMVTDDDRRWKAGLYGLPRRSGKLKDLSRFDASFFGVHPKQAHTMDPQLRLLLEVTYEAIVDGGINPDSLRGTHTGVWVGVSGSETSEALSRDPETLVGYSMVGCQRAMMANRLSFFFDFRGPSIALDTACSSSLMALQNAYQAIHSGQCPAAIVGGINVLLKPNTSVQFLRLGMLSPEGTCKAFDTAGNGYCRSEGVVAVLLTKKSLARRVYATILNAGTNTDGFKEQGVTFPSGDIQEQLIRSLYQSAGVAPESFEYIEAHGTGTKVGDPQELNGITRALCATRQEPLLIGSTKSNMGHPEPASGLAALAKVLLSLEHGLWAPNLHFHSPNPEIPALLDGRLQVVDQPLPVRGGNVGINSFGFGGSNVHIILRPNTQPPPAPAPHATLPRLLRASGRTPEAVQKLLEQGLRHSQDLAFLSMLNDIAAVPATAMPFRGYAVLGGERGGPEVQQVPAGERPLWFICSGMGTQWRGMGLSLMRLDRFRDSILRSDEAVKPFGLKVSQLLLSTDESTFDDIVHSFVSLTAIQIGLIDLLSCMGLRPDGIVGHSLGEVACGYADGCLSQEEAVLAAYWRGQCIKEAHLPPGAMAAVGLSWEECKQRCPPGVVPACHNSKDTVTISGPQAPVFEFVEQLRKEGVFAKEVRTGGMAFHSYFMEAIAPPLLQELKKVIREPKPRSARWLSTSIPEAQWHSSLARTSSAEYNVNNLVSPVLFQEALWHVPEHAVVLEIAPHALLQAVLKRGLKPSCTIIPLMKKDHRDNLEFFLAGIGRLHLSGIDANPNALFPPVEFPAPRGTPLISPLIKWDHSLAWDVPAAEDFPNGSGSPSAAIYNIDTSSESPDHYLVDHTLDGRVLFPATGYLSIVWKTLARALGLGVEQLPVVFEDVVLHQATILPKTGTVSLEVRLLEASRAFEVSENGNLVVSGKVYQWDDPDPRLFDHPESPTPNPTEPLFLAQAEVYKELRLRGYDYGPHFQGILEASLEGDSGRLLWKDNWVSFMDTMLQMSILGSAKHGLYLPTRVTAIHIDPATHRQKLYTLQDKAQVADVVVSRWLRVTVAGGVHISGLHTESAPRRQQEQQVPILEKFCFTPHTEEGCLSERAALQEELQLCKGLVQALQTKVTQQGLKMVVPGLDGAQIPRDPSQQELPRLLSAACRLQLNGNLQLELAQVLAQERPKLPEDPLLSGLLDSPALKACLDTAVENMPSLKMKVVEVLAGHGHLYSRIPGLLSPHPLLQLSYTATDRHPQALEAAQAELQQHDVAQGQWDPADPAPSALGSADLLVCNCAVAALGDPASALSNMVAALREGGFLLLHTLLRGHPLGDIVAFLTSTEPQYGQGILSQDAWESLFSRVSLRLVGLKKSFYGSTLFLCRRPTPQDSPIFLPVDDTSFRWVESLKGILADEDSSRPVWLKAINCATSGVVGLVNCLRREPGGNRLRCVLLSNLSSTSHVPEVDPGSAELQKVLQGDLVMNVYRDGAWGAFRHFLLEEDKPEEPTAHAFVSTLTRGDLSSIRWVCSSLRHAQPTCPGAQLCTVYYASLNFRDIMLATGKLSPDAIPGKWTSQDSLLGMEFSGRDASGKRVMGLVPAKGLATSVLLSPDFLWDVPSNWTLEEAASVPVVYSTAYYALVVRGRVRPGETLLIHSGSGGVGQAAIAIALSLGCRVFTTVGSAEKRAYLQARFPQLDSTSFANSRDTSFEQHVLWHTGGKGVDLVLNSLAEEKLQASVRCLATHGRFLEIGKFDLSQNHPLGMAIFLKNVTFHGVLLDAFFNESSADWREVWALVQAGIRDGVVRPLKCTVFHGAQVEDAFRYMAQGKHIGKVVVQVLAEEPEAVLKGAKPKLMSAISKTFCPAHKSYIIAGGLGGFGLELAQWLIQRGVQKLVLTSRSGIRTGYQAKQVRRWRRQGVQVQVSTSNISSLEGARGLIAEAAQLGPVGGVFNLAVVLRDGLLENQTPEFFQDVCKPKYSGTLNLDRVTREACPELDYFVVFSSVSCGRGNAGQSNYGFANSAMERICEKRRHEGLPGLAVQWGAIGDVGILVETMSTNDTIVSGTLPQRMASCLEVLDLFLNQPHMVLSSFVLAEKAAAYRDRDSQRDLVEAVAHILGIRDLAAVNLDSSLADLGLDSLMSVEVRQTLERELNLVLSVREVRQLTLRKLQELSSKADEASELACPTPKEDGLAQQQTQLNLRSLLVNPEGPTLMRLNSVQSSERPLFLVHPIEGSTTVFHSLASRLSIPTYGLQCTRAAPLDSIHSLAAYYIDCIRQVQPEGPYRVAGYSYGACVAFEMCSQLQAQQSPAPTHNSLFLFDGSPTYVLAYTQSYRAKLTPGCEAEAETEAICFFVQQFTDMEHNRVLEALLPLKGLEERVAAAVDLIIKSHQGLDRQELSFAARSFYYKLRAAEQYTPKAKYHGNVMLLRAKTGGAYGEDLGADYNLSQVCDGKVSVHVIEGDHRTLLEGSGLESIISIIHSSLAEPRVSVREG
Chain of Peroxisome proliferator-activated receptor gamma (Homo sapiens) (P37231 whole entry, looked up, the tested form may be a part): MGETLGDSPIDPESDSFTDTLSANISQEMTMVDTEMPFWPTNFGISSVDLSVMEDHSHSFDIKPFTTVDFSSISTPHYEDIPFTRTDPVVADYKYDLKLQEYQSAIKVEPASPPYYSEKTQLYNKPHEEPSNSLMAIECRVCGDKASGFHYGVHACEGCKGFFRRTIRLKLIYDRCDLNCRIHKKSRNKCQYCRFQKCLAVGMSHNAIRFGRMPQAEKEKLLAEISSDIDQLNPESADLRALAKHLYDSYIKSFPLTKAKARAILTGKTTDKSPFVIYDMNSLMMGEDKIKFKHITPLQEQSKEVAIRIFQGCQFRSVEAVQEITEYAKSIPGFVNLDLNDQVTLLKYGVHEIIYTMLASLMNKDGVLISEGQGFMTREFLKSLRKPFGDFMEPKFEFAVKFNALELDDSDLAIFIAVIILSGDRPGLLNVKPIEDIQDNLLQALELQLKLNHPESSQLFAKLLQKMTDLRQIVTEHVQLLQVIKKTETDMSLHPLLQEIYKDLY
Chain of Estrogen receptor (Homo sapiens) (P03372 whole entry, looked up): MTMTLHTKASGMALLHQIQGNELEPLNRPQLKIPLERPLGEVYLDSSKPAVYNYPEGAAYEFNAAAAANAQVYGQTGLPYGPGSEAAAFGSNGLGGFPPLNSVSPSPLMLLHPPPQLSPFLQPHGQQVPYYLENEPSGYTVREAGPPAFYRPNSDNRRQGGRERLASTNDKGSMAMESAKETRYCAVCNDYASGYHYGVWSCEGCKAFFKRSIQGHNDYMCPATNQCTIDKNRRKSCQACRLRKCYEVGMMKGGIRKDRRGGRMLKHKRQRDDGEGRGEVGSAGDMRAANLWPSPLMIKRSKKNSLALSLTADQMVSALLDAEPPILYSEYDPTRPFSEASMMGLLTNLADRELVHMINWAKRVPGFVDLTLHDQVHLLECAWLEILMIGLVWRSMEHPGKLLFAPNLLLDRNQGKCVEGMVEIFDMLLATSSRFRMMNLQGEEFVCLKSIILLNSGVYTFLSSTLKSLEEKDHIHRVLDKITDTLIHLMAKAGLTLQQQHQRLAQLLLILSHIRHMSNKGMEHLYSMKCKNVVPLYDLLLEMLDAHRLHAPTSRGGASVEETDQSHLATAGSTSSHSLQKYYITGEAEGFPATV
Chain of Bile acid receptor (Homo sapiens) (Q96RI1 whole entry, looked up, the tested form may be a part): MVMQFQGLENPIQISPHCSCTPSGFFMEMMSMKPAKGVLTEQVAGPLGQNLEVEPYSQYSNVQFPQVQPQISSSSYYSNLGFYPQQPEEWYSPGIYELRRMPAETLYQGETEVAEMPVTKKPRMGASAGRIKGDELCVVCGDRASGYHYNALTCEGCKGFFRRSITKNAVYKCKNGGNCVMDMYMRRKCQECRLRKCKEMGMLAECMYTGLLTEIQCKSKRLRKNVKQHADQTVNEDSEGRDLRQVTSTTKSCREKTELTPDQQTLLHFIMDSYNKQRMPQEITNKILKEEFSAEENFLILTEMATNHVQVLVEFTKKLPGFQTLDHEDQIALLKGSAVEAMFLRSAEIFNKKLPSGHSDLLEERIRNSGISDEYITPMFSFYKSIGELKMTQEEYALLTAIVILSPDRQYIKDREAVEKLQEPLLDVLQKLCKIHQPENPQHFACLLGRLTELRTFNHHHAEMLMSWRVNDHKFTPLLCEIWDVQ

For the compound `CCNc1cccc(C)c1`, the compound was called inactive in [1], in [2], in experiment [3], in experiment [4], in experiment [5] and in [6]. The result in [7] and in experiment [8] was inactive.

On to `CC(=O)OC/C=C(\C)CCC=C(C)C`, for which the compound was called inactive in [1], in experiment [2], in [3], in [4], in [5] and in experiment [6]. In addition, the compound was called inactive in [7] and in experiment [8].

Consider `Cc1cc(=O)[nH]c(=S)[nH]1`, for which the call in [1], in experiment [2], in experiment [9], in [3], in [4] and in experiment [5] was inactive. Further, the call in experiment [6], in [7] and in experiment [8] was inactive.

Consider `Cc1ccc2ncccc2c1`, for which the result in experiment [1], in experiment [2], in experiment [5], in [6], in [7] and in experiment [8] was inactive.

For `FC(F)(F)C(F)(F)C(F)(F)C(F)(F)C(F)(F)C(F)(F)CCI`, the result in experiment [1], in [2], in experiment [3], in [4], in experiment [5] and in experiment [6] was inactive. Also, the result in experiment [7] and in [8] was inactive.

On to `CC(CO)OC(C)CO` (stereo not drawn) (tested in a mixture with another compound), for which the call in [1], in [2], in experiment [9], in experiment [3], in [4] and in [5] was inactive. In addition, the result in experiment [6], in experiment [7] and in experiment [8] was inactive.

Turning to `O=C(OCCCCCOC(=O)c1ccccc1)c1ccccc1`, the compound was called inactive in experiment [1], in [2], in experiment [3], in experiment [5], in experiment [6] and in experiment [8]. The results for the AC50 in experiment [3] and in [7] were 72.2 µM (active) and 1.08 µM (active), respectively.

With `CC(=O)C(C)=CC1C(C)=CCCC1(C)C` (stereo not drawn), the result in experiment [1], in experiment [3], in experiment [4], in [5], in experiment [6] and in [7] was inactive. Further, the result in experiment [8] was inactive. The AC50 in experiment [2] is 12.3 µM (active).

Consider `Cc1ccc(Cl)cc1`, for which the call in experiment [1], in experiment [2], in experiment [3], in experiment [4], in [5] and in experiment [6] was inactive. Further, the compound was called inactive in [7] and in [8].

In the case of `Nc1ccc(S(=O)(=O)c2ccc(N)cc2)cc1`, the compound was called inactive in experiment [1], in experiment [2], in experiment [9], in experiment [3], in experiment [4] and in [5]. Also, the compound was called inactive in experiment [6], in [10], in experiment [7] and in experiment [8]. The AC50 in experiment [11] was 30.5 µM (active); in experiment [12] it was 36.1 µM (active).

On to `NC(=O)Cn1c(=O)cc(CCN2CCN(c3nccc4sccc34)CC2)c2ccc(F)cc21`, for which the compound was called inactive in [1], in [2], in experiment [9], in experiment [5], in experiment [6] and in experiment [7]. Besides, the AC50 in experiment [13] is 27.6 µM (active); in experiment [10] it was 25 µM (active); in [11] it was 7.83 µM (active); in [14], 25 µM (active); in [15] it was 16.9 µM (active); in experiment [12], 2.02 µM (active). The AC50 in [8] was 29.5 µM (active).

For `NCCO`, the compound was called inactive in experiment [1], in experiment [2], in [3], in [4], in experiment [7] and in experiment [8].

For the compound `COc1cc(S(=O)(=O)O)c(C)cc1N=Nc1c(O)ccc2cc(S(=O)(=O)O)ccc12`, the result in [1], in experiment [2], in experiment [9], in [4], in experiment [5] and in [6] was inactive. The compound was called inactive in [7] and in experiment [8]. Further, the AC50 was 50 µM (active) and 61.4 µM (active) in [3]; 75.9 µM (active) in [4].
